Reference: PubChem BioAssay AID686979 (National Center for Advancing Translational Sciences (NCATS), 2013)
Hit rate of the full screen: of about 420,000 compounds, about 50,000 (12%) were called active. Another 26% or so got no clear call; they are omitted. The sample as a whole holds a higher share of actives than the screen did. Values without a mark were called inactive. The call rests on the fitted dose curve; in most records, active means well fitted inhibition curve with a large enough effect; inconclusive means small, poorly fitted or top-dose-only effect; inactive means flat fitted curve, though single readings scatter.

Experiment: qHTS for Inhibitors of human tyrosyl-DNA phosphodiesterase 1 (TDP1): qHTS in cells in presence of CPT; further: nearly all actives have a fitted effect of over 55% in size
Settings: chicken DT40 Tdp1-/-;hTDP1 cells + 20 nM CPT, ATP luminescence, 48 h; series mostly up to 46.2 µM; activity change, negative = growth inhibition: at the top concentration
Summary of the method: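 Cell growth measured by CellTiter-Glo luminescence after a minimum 48 h, 37 C compound exposure with 20 nM CPT in Tdp1-knockout DT40 cells stably expressing hTDP1, seeded 400/well; qHTS titration format.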
On the % scale 0 is the no-effect control and ±100 the full control effect; potency means the concentration at half of the fitted maximal effect.

| SMILES | Potency | activity change, negative = growth inhibition [%] |
| --- | --- | --- |
| Cc1cc(=O)c2ccc(NC(=O)c3ccccc3)cc2[nH]1 | – | 4.26 |
| Cc1ccc(NC(=O)CN(C)C(=O)Cn2nnc(-c3ccccc3)n2)cc1 | inactive | – |
| O=C(CCCOc1ccc(Cl)cc1Cl)NNC(=O)C1CCC1 | – | -2.64 |
| N#CCSc1nc2ccc(N3CCOCC3)cc2c(=O)n1CCc1ccccc1 | 23.1 µM (active) | – |
| CN(C)C(CNC(=O)c1cccc(S(=O)(=O)Nc2ccc(Br)cc2)c1)c1ccco1 (configuration not stated) | – | 4.66 |
| O=C(NCCC1CCCCN1S(=O)(=O)c1ccc(F)cc1)C(=O)NC1CC1 (configuration not stated) | – | 0.311 |
| Cc1[nH]c2ccccc2c1C(=O)CSCC(=O)O | – | -19.6 |
| Cc1cc(C)c(-c2c(O)c3ccccc3n(C)c2=O)c(C)c1 | – | -4.71 |
| Cc1ccnc2nc(C(=O)Nc3nnc(-c4ccccc4)o3)nn12 | – | -3.33 |
| Cc1cccc(Cc2c(C)nc3nc(SCc4ccccc4Cl)nn3c2C)c1 | 23.1 µM (active) | – |
| CCCC(=O)NC(=S)Nc1ccc(CN2CCOCC2)cc1 | – | 4.02 |
| O=C(COc1ccc(-c2ccccc2)cc1)NN=C1CCCC1 | – | 6.33 |
| COc1ccc(C(=O)NCC(c2ccc(N(C)C)cc2)N2CCc3ccccc32)c(OC)c1 (configuration not stated) | 18.4 µM (active) | – |
| O=C1CC(Sc2ncn[nH]2)C(=O)N1c1ccccc1 (configuration not stated) | 8.2 µM (active) | – |
| Cc1ccc(Nc2nc(Cl)c(C=O)s2)cc1 | 18.4 µM (active) | – |
| CCOC(=O)C1CCN(C(=O)CN2C(=O)NC(C)(c3ccc4cc(OC)ccc4c3)C2=O)CC1 (configuration not stated) | 18.4 µM (active) | – |
| O=C(COC(=O)c1ccc2c(c1)OCCO2)NCc1ccccc1Cl | – | 11.6 |
| COc1ccc(-c2nc3n(c(=O)c2C#N)CCS3)c(OC)c1 | – | 1.35 |
| CCOC(=O)c1ccc(NC(=O)c2c(NCc3ccccc3)[nH]c(=O)[nH]c2=O)cc1 | – | 2.84 |
| CCOc1ccc(C2C(C(=O)O)c3ccccc3C(=O)N2CCN2CCOCC2)cc1 (configuration not stated) | – | -11.6 |
| O=C(CNC(=O)c1ccc(Br)o1)Nc1ccccc1 | – | 6.19 |
| O=C(C1CCN(Cc2ccc(Cl)cc2)CC1)N1CCN(Cc2ccc3c(c2)OCO3)CC1 | 23.1 µM (active) | – |
| C=CCNC(=O)COC(=O)CNC(=O)c1cc(Cl)cc([N+](=O)[O-])c1 | – | -4.44 |
| Cc1cc(NC(=O)CC(C)C)cc(-c2nc3ncccc3o2)c1O | – | -22.1 |
| COC(=O)c1sc(N)c(C(=O)OC)c1COC(=O)CNS(=O)(=O)c1ccc(C)cc1 | – | -21.8 |
| CCSc1nnc2c(n1)OC(c1ccc(OCC(=O)O)cc1)Nc1ccccc1-2 (configuration not stated) | – | -10 |

| SMILES | Potency | activity change, negative = growth inhibition [%] |
| --- | --- | --- |
| COc1cnc(-c2ccccn2)nc1Oc1ccc(C(C)(C)C)cc1 | 3.66 µM (active) | – |
| C=CCN(CC=C)S(=O)(=O)c1ccc(C(=O)Nc2sc3c(c2C(N)=O)CCCCC3)cc1 | 13 µM (active) | – |
| CCOc1cc(S(=O)(=O)NCc2ccc3c(c2)OCO3)ccc1F | – | -15 |
| Cc1nn(C)cc1C(=O)c1ccccc1 | – | 10.1 |
| C#CC(CCN1CCCCC1)(OC)c1ccccc1 (configuration not stated) | – | 4.82 |
| CCc1nc2sc3c(Cl)ncnc3c2c2c1CCCC2 | – | 9.75 |
| CC(C)CC1(C)NC(=O)N(CC(=O)Nc2ccc3c(c2)OCCO3)C1=O (configuration not stated) | – | 7.31 |
| Cn1nccc1C(=O)NCC1CCC2(CCN(Cc3c(O)ccc4ccccc34)CC2)O1 (configuration not stated) | – | -24.3 |
| CC(C(=O)c1ccc(-c2ccccc2)cc1)[n+]1cccc(Br)c1 (configuration not stated) | – | -16.3 |
| Cc1c(C(=O)NCCN2C(=O)S/C(=C\c3cccs3)C2=O)cccc1[N+](=O)[O-] | – | -19.9 |
| CCOc1ccc(S(=O)(=O)N(CC(=O)O)c2ccccc2)cc1 | – | -2.16 |
| COC(=O)CSc1nc2ccccc2c(=O)n1Cc1ccccc1 | – | 0.481 |
| Cc1ccc(Cl)cc1N1CCN(C(=O)c2cn(C)c3ccc(S(=O)(=O)N(C)C4CCCCC4)cc3c2=O)CC1 | – | -28.2 |
| COc1ccc(S(=O)(=O)N(CC(=O)NCc2ccco2)c2ccc(F)cc2)cc1 | – | -11 |
| Cc1ccc(CNC(=O)CCN2C(=O)[C@@H]3Cc4ccccc4CN3C2=O)cc1 | – | -1.28 |
| CCOc1ccccc1CN1CCN(C2CCC2)CC1CCO (configuration not stated) | – | 1.66 |
| CCN1CCc2nc(NC(=O)c3cc(F)c(F)cc3Cl)sc2C1 | – | 3.07 |
| Cc1ccc(S(=O)(=O)N(C)C)cc1NC(=O)C1Cc2ccccc2CN1C(=O)c1ccco1 (configuration not stated) | – | -0.982 |
| Cc1nc2ccccc2n1CC(=O)N/N=C/c1cccs1 | – | 5.92 |
| O=C(Nc1n[nH]c(C(F)(F)F)n1)c1cccs1 | – | -21.7 |
| CS(=O)(=O)N1CCN(C(=O)Cc2ccccc2)CC1 | – | -4.66 |
| CCc1nnc(NC(=O)c2cc(S(=O)(=O)N3CCN(CC)CC3)ccc2Cl)s1 | – | 4.17 |
| CCOc1ccc2nc(N3CCCC(C(=O)Nc4cc(C)ccc4C)C3)sc2c1 (configuration not stated) | 23.1 µM (active) | – |
| Cc1nc(NNC(=O)c2ccccc2)cc(-c2ccccc2)n1 | – | -14.5 |
| O=C(Nc1cccc(C(F)(F)F)c1)c1cc(Br)cc(Br)c1O | 11.9 µM (active) | – |
| Cc1ccc(Cl)cc1NC(=O)C1CCN(S(C)(=O)=O)CC1 | 6.51 µM (active) | – |
